# Source: PubChem BioAssay AID588855 (National Center for Advancing Translational Sciences (NCATS), 2011)
# The campaign covered roughly 410,000 compounds. About 5,000 (1.2%) were called active. Another 13% or so got no clear call; they are omitted. Calls come from the whole dose curve; as a rule, active = well fitted inhibition curve with a large enough effect; inconclusive = small, poorly fitted or top-dose-only effect; inactive = no such curve, though single readings can be large or run the other way. The full list was thinned out, with actives kept by preference.
# Experiment: qHTS for Inhibitors of TGF-b; note: nearly all actives have a fitted effect of over 65% in size
# Details: HepG2 CAGA-GFP TGF-b/SMAD3 reporter, GFP fluorescence, 18 h, TGF-beta stimulated, 500 pg/mL final; series mostly up to 46.1 µM; activity, negative = inhibition: at the top concentration
# Outline: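 Smad-responsive CAGA-GFP expression was quantified in HEPG2 cells exposed to compounds and 500 pg/mL final TGF-beta for 18 h at 37 degrees C; unstimulated wells defined full inhibition.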
# % is set by controls: 0 for no effect and ±100 for the full control effect; potency is the fitted concentration of half-maximal effect.
Compound,"activity, negative = inhibition",Potency
Cc1ccc(Nc2c(-c3ccc(N(C)C)cc3)nc3nc[nH]n23)cc1,9.98% (inactive),
FC(F)(F)c1cccc(N/N=C/c2ccccc2)c1,,11.2 µM (active)
COc1ccc(-c2nc(=N)sn2-c2ccccc2)cc1,-2.14% (inactive),
COc1ccc(/C=C/c2ccnc3ccccc23)cc1OC,-22.7% (inactive),
N#Cc1ccccc1Cn1cnc2nc3c(cc2c1=O)CCCC3,0% (inactive),
CC(C)N1CCC(=NNc2ccc([N+](=O)[O-])cc2S(=O)(=O)N2CCOCC2)CC1,,11.2 µM (active)
CCOc1ccc(N(CC)S(=O)(=O)N2CCCC(C(=O)NCc3ccc(Cl)cc3)C2)cc1 (stereo not given),,17.8 µM (active)
Cc1cccc(OCC(=O)N(Cc2ccc(C(C)C)cc2)Cc2ccco2)c1C,-18.9% (inactive),
Cc1nn(Cc2ccc(Cl)cc2)c(Cl)c1/C=N/NC(=O)CNc1ccccc1F,0% (inactive),
O=C(Nc1cccc2cccnc12)c1cccc2c(Br)cccc12,-11.1% (inactive),
CC(C)(C)c1ccc(C(=O)C[n+]2cccc3cc(Cl)ccc32)cc1,-12.3% (inactive),
CCOC(=O)c1c(NC(=O)c2ccc(S(=O)(=O)N3CCCC(C)C3)cc2)sc2c1CCN(C(C)C)C2 (stereo not given),-0.37% (inactive),
CC1(C)C=Cc2c(ccc(C(=O)/C=C/c3ccccc3)c2O)O1,-2.51% (inactive),
CN1CCN(CCCCOc2cccc3ccccc23)CC1,-3.76% (inactive),
O=C(Cn1nc(Cc2cccnc2)c2ccccc2c1=O)NCC1COc2ccccc2O1 (stereo not given),6.14% (inactive),
CCn1cc2nc(SCc3ccccc3Cl)n(CCc3ccccc3)c(=O)c2n1,-0.372% (inactive),
Cc1ccc(CSc2nc3cccnc3n2Cc2ccc(C(=O)NC3CC3)cc2)cc1,-1.14% (inactive),
O=C(Nc1ccc2ccccc2c1[N+](=O)[O-])c1ccccc1,-1.78% (inactive),
Cc1nc2c(OCC(=O)C(C)(C)C)cccn2c1N(C)Cc1cccs1,-8.85% (inactive),
COc1ccc(NC(=O)c2sc3nc(-c4cc5cccc(OC)c5oc4=O)[nH]c(=O)c3c2C)cc1,-21.6% (inactive),

Compound,"activity, negative = inhibition",Potency
CCOC(=O)C1CCN(c2nc3c(S(=O)(=O)c4ccc(CC)cc4)nnn3c3ccc(Cl)cc23)CC1,0.965% (inactive),
Cc1onc(NC(=O)c2ccc([N+](=O)[O-])o2)c1Br,,11.2 µM (active)
Cc1cc2c(cc1C)N1C(=O)c3cc4ccccc4cc3NC(=O)C1C(=O)N2 (stereo not given),,12.6 µM (active)
Cc1ccc(-n2c(SCC(=O)c3ccccc3)nc3c([nH]c4ccccc43)c2=O)cc1,7.46% (inactive),
CCOc1ccc(NC(=O)CCc2c(C)nn(-c3ccc(N4CCCC4)nn3)c2C)cc1,-14.8% (inactive),
CCNS(=O)(=O)c1ccc(NC(=O)c2cncc(Br)c2)cc1,-4.93% (inactive),
NC1=CC(=O)C(=O)c2cccnc21,,7.94 µM (active)
CCOC(=O)C1=C(c2ccccc2)Nc2ncnn2C1c1ccc(Cl)cc1 (stereo not given),9.18% (inactive),
CC(=O)Nc1cc(C(=O)NCc2ccc(F)cc2Cl)ccc1Sc1ccc(Cl)cc1,0% (inactive),
Cc1cc(-c2n[nH]c(=S)n2/N=C/C(Br)=C/c2ccccc2)n[nH]1,,7.08 µM (active)
Cc1ccc(S(=O)(=O)c2nnn3c2nc(N2CCN(c4ccccc4F)CC2)c2cc(Cl)ccc23)cc1C,8.18% (inactive),
CCS(=O)(=O)Nc1cccc(-c2cc(-c3ccccc3)c3cc(C)ccc3n2)c1,0% (inactive),
CCOc1ccc(NC(=O)CN(Cc2ccccc2)S(=O)(=O)c2ccc(Cl)cc2)cc1,-14.5% (inactive),
COc1cccc(CNC(=O)CCC(=O)N2CC3CCCN3c3ccccc32)c1 (stereo not given),1.62% (inactive),
COc1cc(/C=C/C(=O)N2CCc3ccccc3C2)cc(OC)c1OC,14.2% (inactive),
COc1ccc(CCNC(=O)C(=O)NCC(c2ccco2)S(=O)(=O)c2cccs2)cc1OC (stereo not given),1.36% (inactive),
CC(=O)N1c2ccccc2CC1C(=O)N1CCN(c2ccc(F)cc2)CC1 (stereo not given),0.952% (inactive),
COc1cccc2c1C(=O)c1c(O)c3c(c(O)c1C2=O)CC(O)(C(C)=NNC(=O)c1ccc(Cl)c(Cl)c1)CC3OC1CC(N)C(O)C(C)O1 (stereo not given),,1.12 µM (active)
CCOC(=O)c1ccc(NC(=O)CNC(=O)c2ccco2)cc1,1.66% (inactive),
O=C(CCC(=O)c1ccccc1)NCc1cccc(C(F)(F)F)c1,-3.04% (inactive),

Compound,"activity, negative = inhibition",Potency
CCOc1ccc(NC(=O)CC2C(=O)N(c3cccc(OC)c3)C(=O)N2C2CCCCC2)cc1 (stereo not given),-13.9% (inactive),
COc1ccc(CCNC(=O)c2ccc(CSCc3ccc(C)cc3)o2)cc1OC,-16.2% (inactive),
CC1CCCCC1NC(=O)/C(C#N)=C/C=C/c1ccccc1[N+](=O)[O-] (stereo not given),,20 µM (active)
COc1ccc(NC(=O)CN2C(=O)NC(C)(c3ccccc3)C2=O)cn1 (stereo not given),4.02% (inactive),
O=C1CCCC2=C1C(c1cccs1)CC(=O)N2c1ccc(F)cc1 (stereo not given),16.1% (inactive),
COc1ccc(NC(=S)NC2CCS(=O)(=O)C2)cc1 (stereo not given),-2.2% (inactive),
Cc1ccc2c(c1)N(C(=O)Nc1ccc(Br)cc1F)CCO2,1.64% (inactive),
Cc1cccc(C)c1NC(=O)CN1CCN(c2ccc(F)cc2)CC1,-22.8% (inactive),
COc1ccc(CNc2nc(-c3ccccc3)nn2C(=O)c2ccccc2OC)cc1,6.76% (inactive),
Cc1nc2c(OCc3cccc(Cl)c3)cccn2c1N(C)CC1CC1,-16.2% (inactive),
Cc1cc(Br)ccc1NC(=O)Cn1cnc2sc(C)c(S(=O)(=O)N3CCN(C)CC3)c2c1=O,5.55% (inactive),
COc1ccc(/C=C/c2nnc(NC(=O)C(C)C)s2)cc1,3.59% (inactive),
O=C(CSc1nc(=O)[nH]c2c1CCCC2)Nc1cc(C(F)(F)F)ccc1Cl,-0.244% (inactive),
CCOC(=O)c1ccc(N2C(=O)c3n[nH]c(-c4ccco4)c3C2c2ccc(O)cc2)cc1 (stereo not given),,15.8 µM (active)
C=CC[n+]1c(-c2ccc(C)cc2)csc1NNC(=O)Nc1ccccc1,,11.2 µM (active)
Clc1cccc[n+]1CCCC[n+]1ccccc1Cl,-4.74% (inactive),
CCCC12CN3CC(CCC)(CN(C1)C3c1c[nH]c3ccc(OC)cc13)C2=O (stereo not given),3.08% (inactive),
COc1ccccc1CNC(=O)NCc1noc2ccc(C)cc12,1.22% (inactive),
Cc1ccc2nc(COc3ccccc3NC(=O)Nc3ccc(F)c(Cl)c3)cc(=O)n2c1,-6.3% (inactive),
COc1cccc(CNC(=O)c2cccnc2Sc2ccc(Cl)cc2)c1,0% (inactive),
